# High-throughput results: PubChem, National Center for Advancing Translational Sciences (NCATS)
# An excerpt weighted towards active compounds, which were near 8.1% of everything screened.
# MCF10A rereplic – DNA re-replication induction in MCF 10a cells. AID 624296. MCF 10A DNA re-replication, Hoechst nuclear intensity, 48 h. Potency, µM (top dose mostly 46.1 µM), for the others: at the top dose activity, positive = re-replication, hits mostly activators. actives 2.9% (n = 350,000); note: % of control where 0% means no effect; nearly all actives have a fitted effect of over 50% in size
# KB-3-1 tox – KB-3-1 parental cell cytotoxicity. KB-3-1 viability, CellTiter-Glo ATP luminescence, 72 h. Potency, µM (doses to about 46.1 µM), most hits filed as cytotoxic. actives 1.4% (n = 400,000). AID 1347075; note: % is set by controls: 0 for no effect and ±100 for the full control effect; nearly all actives have a fitted effect of over 60% in size
#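 Cytotoxicity in the drug-sensitive parental line KB-3-1 was scored as loss of CellTiter-Glo luminescence following 72 h incubation with compound. Values come from curve fitting of normalized concentration-response data.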
# ELG1 repair inh – blocks ELG1-dependent DNA repair in HEK293T cells; HEK293T ELG1-luciferase reporter, luminescence, 16 h; DNA damage induced by 5-fluorouridine; Potency, µM (titrated, usually from 46.1 µM), without a hit: top-dose activity change, negative = inhibition, most hits filed as inhibitors; actives 2.3% (n = 330,000); AID 504467; note: % is set by controls: 0 for no effect and ±100 for the full control effect; nearly all actives have a fitted effect of over 55% in size
#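 Cells (2,000 per well) received 5-fluorouridine plus test compound or DMSO and were incubated 16 hr at 37 °C, 5% CO2. Luciferase activity was read by luminescence 30 min after ONE-Glo addition; signal suppression marked inhibition of damage-induced ELG1 function.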
# SW480 rereplic – inducers of DNA re-replication in SW480 colon cancer cells; SW480 DNA re-replication, Hoechst DNA content imaging, 48 h; Potency, µM (series often up to 46.1 µM), for inactives: top-dose re-replication activation, usual class: activators; actives 1.8% (n = 340,000); AID 624297; note: % of control where 0% means no effect; nearly all actives have a fitted effect of over 55% in size
#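 Image-based read-out: total Hoechst fluorescence of nuclei (405 nm excitation, 500-530 nm emission), with hits raising the fraction of high-intensity nuclei. SW480 colon cells incubated 48 hr with compounds at 37 C.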
# KB-V1 MDR tox – KB-V1 MDR subline cytotoxicity; KB-V1 MDR cells viability, CellTiter-Glo, 72 h; Potency, µM (highest dose often 46.1 µM), usual class: cytotoxic; actives 3.4% (n = 400,000); note: % is set by controls: 0 for no effect and ±100 for the full control effect; nearly all actives have a fitted effect of over 60% in size
#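 Readout: CellTiter-Glo luminescence, 10 min after addition. Cells: KB-V1 MDR subline, 72 h at 37 degrees C with compound. Analysis: corrected, normalized data fitted to concentration-effect curves.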
# Numbers without * were called inactive; i = inactive; ? = inconclusive; . = no result shown; ! = not confirmed by another sample; [ ] = another dose, or the depositor's remark. Calls come from the whole dose curve; as a rule, active = well fitted curve in the direction sought with a large enough effect; inconclusive = small, poorly fitted or top-dose-only effect, or another doubt; inactive = no such curve, though single readings can be large; an effect the other way counts as inactive or inconclusive. Potency is the fitted concentration of half-maximal effect.
SMILES,MCF10A rereplic,KB-3-1 tox,ELG1 repair inh,SW480 rereplic,KB-V1 MDR tox
CC1CCc2c(sc3nnn(CC(=O)Nc4cccc(C(F)(F)F)c4)c(=O)c23)C1 (stereo not given),.,i,.,.,i
COc1ccccc1N1CCN(/N=C(\C)c2ccccc2O)CC1,0%,i,-1%,1%,i
Cc1cccc(Nc2nc(N)c([N+](=O)[O-])c(N3CCN(C)CC3)n2)c1,14%,i,?,6%,?
CCOC(=O)c1c(C)c(C(=O)NCCOC)c(C)n1CC,0%,i,-3%,-10%,i
O=c1oc2cc(Oc3ccc(C(F)(F)F)cc3[N+](=O)[O-])ccc2c2c1CCC2,?,i,12%,0%,21µM*
Cc1ccc(C)c(CSc2nnc(-c3cccs3)n2Cc2ccco2)c1,21µM*,i,-12%,?,18µM*
CCCCCCCCn1c(=O)c(C(=O)OCC)c(O)c2ccccc21,?,i,2%,-1%,i
COc1cc2c(C#CCCO)c(-c3ccc(C#N)cc3)oc(=O)c2cc1OC,6.5µM*,i,21%,-14%[9.22 µM],i
COc1ccc2nc(SCC(=O)NC3CCCC3)c(C)cc2c1,8.2µM*,7.3µM*,-20%,?,?
CN(C(=O)COC(=O)/C=C/c1ccc2ccccc2n1)c1c(N)n(Cc2ccccc2)c(=O)[nH]c1=O,?,i,?,16%,i
CC12CCC(C(=O)NC3CCCCC3)([C@H](Br)C1=O)C2(C)C (stereo not given in full),0%,i,-33%,-1%,i
O=C(O)c1ccc(O)c2ncccc12,.,i,.,.,i
COc1ccccc1C(NC(C)=O)c1cc(Cl)c2cccnc2c1O (stereo not given),?,?,?,0.58µM*,?
CC(=O)C1=NN(c2ccccc2)C2(S1)S/C(=C\c1ccccc1)C(=O)N2c1ccccc1 (stereo not given),?,i,-5%,5.2µM*,i
CCOc1ccc2nc(N/C(N)=N/C(=S)Nc3cccc(OC)c3)nc(C)c2c1,10%,i,?,?,i
CC(=O)Oc1oc(-c2ccccc2)nc1/C=N/c1ccccn1,0%,i,?,0%,i
OCC[C@@H]1C[C@@H](O)[C@H](O)[C@@]2(CCc3ccccc3O2)O1,1%,i,16%,1%,i
COc1ccc(CN2CCN(C(c3ccc(F)cc3)c3ccc(F)cc3)CC2)c(OC)c1OC,21µM*,?,.,17%,18µM*
CC1=Nc2ccc(C)cc2/C1=C/c1c(N)n2c(S(=O)(=O)C(C)C)nsc2nc1=O,?,i,4%,13%,i
Cc1ccccc1C(=O)Nc1ccc(OCc2cc(=O)n3cccc(C)c3n2)cc1,.,i,.,.,i
COC(=O)c1ccc(C(=O)OC)c(NC(=S)N2CC(C)CC(C)C2)c1 (stereo not given),-67%,i,0%,-54%,15µM*
CC1(OC(=O)C2CCCC2)C(=O)C=C2C=C(c3ccsc3)N(C3CCCCC3)C=C2C1=O (stereo not given),5%,21µM*,-5%,-12%,i
CCc1cc(C(=O)N2CCN(C(=O)c3ccccc3)CC2)sc1C,-2%,i,-5%,2%,?
COc1cc(C(=O)Nc2nnc(CC(C)(C)C)s2)c([N+](=O)[O-])cc1OC,-3%,i,0%,12%,21µM*
O=C(c1ccc(CSCc2ccccc2F)o1)N1CCN(c2ccc(N3CCOCC3)nn2)CC1,0%,i,18µM*,-1%,i
SMILES,MCF10A rereplic,KB-3-1 tox,ELG1 repair inh,SW480 rereplic,KB-V1 MDR tox
O=S1(=O)CC(NCc2ccccc2)C(Nc2ccccc2)C1 (stereo not given),-1%,i,-1%,-2%,i
Cc1cc(S(=O)(=O)N2CCC(NC(=O)C34CC5CC(CC(C5)C3)C4)CC2)ccc1-n1cnnn1,-1%,i,-27%,2%,9.2µM*
CCCCCCCCCC(=O)N/N=C/c1ccc(C)s1,16µM*,i,?,?,i
CCOC(=O)N1CCN(c2nc(N(c3ccccc3)c3ccccc3)nc(-n3ccnc3)n2)CC1,.,.,0%,.,.
C=CCN1C(c2ccc(Br)cc2)=CS/C1=C(/C#N)c1nnc(N2CCOCC2)n1-c1ccccc1,6%,i,?,?,?
COC(=O)[C@@]12C[C@@H](CC(=O)NCc3ccc(C)o3)C(=O)N(Cc3cccc4ccccc34)C1=CCC(C)(C)C2,.,i,.,.,?
Cc1cc(C(=O)N/N=C2\CCCC(=O)C2)c2ccccc2n1,-5%,i,-6%,-2%,i
CCOC(=O)N1CCC(N2CCN(c3cc(C)ccc3C)CC2)CC1,4%,i,?,-3%,23µM*
Cc1ccc(OCCn2c(=S)[nH]c3ccccc32)c(C(C)C)c1,?,15µM*,?,4%,i
COc1ccc(C2CC(=O)N(Cc3ccc(F)cc3)c3ccccc3S2)cc1 (stereo not given),.,?,.,.,15µM*
CS/C(=N\S(=O)(=O)c1cccs1)Nc1ccc(Br)cc1F,23µM*!,i,3%,0%,?
Cc1nn(CCCC(=O)NCc2ccc(Cl)cc2)c(C)c1[N+](=O)[O-],-5%,i,-7%,-205%,23µM*
CCNC(=S)Nc1ccc(Cl)c(C(F)(F)F)c1,?,?,-24%,?,23µM*
CCOC(=O)C1CCN(C(=O)c2ccc(C)o2)CC1,5%,i,16%,-4%,i
Cc1ccc(OCCCn2c(C3CC(=O)N(c4cccc(Cl)c4)C3)nc3ccccc32)c(C)c1 (stereo not given),.,i,.,.,i
Cc1ccc(NC(=O)c2ccc(C#CC3(O)CCCCC3)cc2)cc1C,2%,i,-11%,0%,i
CC(C)CNS(=O)(=O)c1ccc(CCC(=O)N2CCN(c3ccc(F)cc3)CC2)cc1,-1%,i,12µM*,-40%,i
CCN(CC)c1nc(-c2ccccn2)nc(-c2ccccc2)c1C#N,-6%,?,12µM*,-45%,16µM*
O=C(Nc1cccc2cccnc12)c1ccc2sc([C@@H]3O[C@H](CO)[C@H](O)[C@H](O)[C@H]3O)nc2c1,.,?,.,.,i
CN(C)S(=O)(=O)c1cccc(NC(=O)c2cccc(S(=O)(=O)N3CCCCC3)c2)c1,12%,?,?,7%,18µM*
O=C(Nc1cccc([N+](=O)[O-])c1)c1ccc([N+](=O)[O-])o1,.,i,.,.,?
O=c1[nH]c(CN2CCCC2)nc2sc3c(c12)CCC3,5%,i,8%,1%,?
